The supplement of paper PMC10849652
About 7,900 targets were measured; listed, in parts, are those with a hit and a random draw of the rest. About 0.6% of all pairs of compound and target were hits.

Tests used:
Assay in all cases: log2 fold change, soluble protein after heating vs DMSO (PISA); higher = thermal stabilisation; K562 cells, 10 uM, 30 min; active = over 0.2 and 3.5 SD of the protein, either way, in both replicates (recomputed)
bafetinib = compound: Cc1ccc(NC(=O)c2ccc(CN3CC[C@H](N(C)C)C3)c(C(F)(F)F)c2)cc1Nc1nccc(-c2cncnc2)n1 [bafetinib]
Method in brief: (§1)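 K562 cells at 2×10^6 cells/mL were given 10 μM compound for 30 min. Aliquots then went through 3 min of heating across 48°C-58°C, were pooled, and were extracted in PBS with 0.5% NP-40 at 4°C, and the supernatant after 21,000xg for 90 min was quantified by TMTpro 16plex LC-MS/MS with channel sums equalised. Thermal stability relative to control samples, from duplicates, is given as log2 fold change.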

[1] = compound: Cc1cccc(CC(=O)N2CCc3c2ccc(-c2cn(C)c4ncnc(N)c24)c3F)n1
Method in brief: as §1

nilotinib = compound: Cc1cn(-c2cc(NC(=O)c3ccc(C)c(Nc4nccc(-c5cccnc5)n4)c3)cc(C(F)(F)F)c2)cn1 [nilotinib]
Method in brief: as §1

[2] = compound: Cc1nc(Nc2n[nH]c3c2CN(C(=O)N[C@H](CN(C)C)c2ccccc2)C3(C)C)c2sccc2n1
Method in brief: as §1

dasatinib = compound: Cc1nc(Nc2ncc(C(=O)Nc3c(C)cccc3Cl)s2)cc(N2CCN(CCO)CC2)n1 [dasatinib]
Method in brief: as §1

[3] = compound: Cc1ncc(-c2ccnc(Nc3ccc(S(C)(=O)=O)cc3)n2)n1C(C)C
Method in brief: as §1

[4] = compound: Cn1cc(-c2ccc3c(c2)CCN3C(=O)Cc2cccc(C(F)(F)F)c2)c2c(N)ncnc21
Method in brief: as §1

[5] = compound: Cn1cc(-c2ccc3nnc(C(F)(F)c4ccc5ncccc5c4)n3n2)cn1
Method in brief: as §1

tipifarnib = compound: Cn1cncc1[C@@](N)(c1ccc(Cl)cc1)c1ccc2c(c1)c(-c1cccc(Cl)c1)cc(=O)n2C [tipifarnib]
Method in brief: as §1

mubritinib = compound: FC(F)(F)c1ccc(/C=C/c2nc(COc3ccc(CCCCn4ccnn4)cc3)co2)cc1 [mubritinib]
Method in brief: as §1

[6] = compound: NC(=O)Nc1cc(-c2cccc(F)c2)sc1C(=O)N[C@H]1CCCNC1
Method in brief: as §1

[7] = compound: NC(=O)c1cnc(N[C@@H]2CCCC[C@@H]2N)nc1Nc1cccc(-n2nccn2)c1
Method in brief: as §1

[8] = compound: NC1(c2ccc(-c3nc4ccn5c(=O)[nH]nc5c4cc3-c3ccccc3)cc2)CCC1
Method in brief: as §1

[9] = compound: NCC(=O)Nc1ccc(-n2nc(C(F)(F)F)cc2-c2ccc3c(ccc4ccccc43)c2)cc1
Method in brief: as §1

entinostat = compound: Nc1ccccc1NC(=O)c1ccc(CNC(=O)OCc2cccnc2)cc1 [entinostat]
Method in brief: as §1

vorinostat = compound: O=C(CCCCCCC(=O)Nc1ccccc1)NO [vorinostat]
Method in brief: as §1

citarinostat = compound: O=C(CCCCCCNC(=O)c1cnc(N(c2ccccc2)c2ccccc2Cl)nc1)NO [citarinostat]
Method in brief: as §1

silmitasertib = compound: O=C(O)c1ccc2c(c1)nc(Nc1cccc(Cl)c1)c1ccncc12 [silmitasertib]
Method in brief: as §1

[10] = compound: O=C1NC(=O)C(c2cnc3ccccn23)=C1c1cn2c3c(cc(F)cc13)CN(C(=O)N1CCCCC1)CC2
Method in brief: as §1

[11] = compound: c1cc(OCCN2CCCCC2)cc(-c2n[nH]c3ccc(-c4nnc[nH]4)cc23)c1
Method in brief: as §1

Measured: log2 fold change

CTNNB1 (UniProt P35222)
active: [3] 0.858 | [10] 1.3
inactive: bafetinib 0.026 | [1] 0.057 | nilotinib -0.056 | [2] 0.205 | dasatinib -0.149 | [4] -0.004 | [5] -0.021 | tipifarnib -0.115 | mubritinib 0.076 | [6] -0.14 | [7] -0.06 | [8] -0.18 | [9] -0.2 | entinostat -0.078 | vorinostat -0.001 | citarinostat 0.093 | silmitasertib 0.03 | [11] -0.107

FAM83D (UniProt Q9H4H8)
inactive: bafetinib -0.022 | [1] 0.145 | nilotinib -0.069 | [2] -0.088 | dasatinib -0.241 | [3] 0.016 | [4] -0.073 | [5] -0.027 | tipifarnib -0.107 | mubritinib 0.023 | [6] -0.031 | [7] -0.073 | [8] -0.072 | [9] 0.075 | entinostat 0.008 | vorinostat 0.066 | citarinostat 0.115 | silmitasertib 0.048 | [10] -0.058 | [11] 0.059

DCAF16 (UniProt Q9NXF7)
UniProt Q9NXF7, sequence (Q9NXF7 whole entry, looked up): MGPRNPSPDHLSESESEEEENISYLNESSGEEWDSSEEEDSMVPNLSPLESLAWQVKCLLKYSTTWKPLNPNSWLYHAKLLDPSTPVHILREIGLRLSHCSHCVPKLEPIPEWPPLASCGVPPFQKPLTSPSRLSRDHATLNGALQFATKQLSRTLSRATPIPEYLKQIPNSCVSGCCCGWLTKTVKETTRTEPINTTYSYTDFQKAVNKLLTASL
inactive: bafetinib -0.051 | [1] -0.056 | nilotinib -0.005 | [2] -0.004 | dasatinib -0.179 | [3] 0.005 | [4] -0.031 | [5] 0.091 | tipifarnib -0.155 | mubritinib -0.085 | [6] -0.122 | [7] -0.109 | [8] -0.09 | [9] -0.036 | entinostat 0.02 | vorinostat 0.004 | citarinostat 0.07 | silmitasertib 0.082 | [10] -0.09 | [11] -0.041

EIF4E isoform 2 (UniProt P06730)
UniProt P06730, sequence (P06730 whole entry, looked up): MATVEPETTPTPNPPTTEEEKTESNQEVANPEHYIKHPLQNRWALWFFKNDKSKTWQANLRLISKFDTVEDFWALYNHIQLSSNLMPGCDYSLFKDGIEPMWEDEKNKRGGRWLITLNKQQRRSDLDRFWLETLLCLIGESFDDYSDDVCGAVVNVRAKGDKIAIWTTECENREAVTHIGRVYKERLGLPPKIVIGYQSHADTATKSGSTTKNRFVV
inactive: bafetinib 0.012 | [1] 0.05 | nilotinib 0.199 | [2] -0.072 | dasatinib 0.013 | [3] 0.272 | [4] 0.125 | [5] 0.082 | tipifarnib -0.029 | mubritinib 0.045 | [6] 0.005 | [7] 0.226 | [8] 0.059 | [9] 0.126 | entinostat -0.073 | vorinostat -0.01 | citarinostat -0.026 | silmitasertib 0.102 | [10] -0.044 | [11] 0.141

ERCC6 (UniProt Q03468)
active: bafetinib -0.775
inactive: [1] -0.016 | nilotinib 0.041 | [2] -0.087 | dasatinib -0.043 | [3] -0.021 | [4] 0.129 | [5] -0.094 | tipifarnib 0.019 | mubritinib 0.059 | [6] -0.288 | [7] -0.022 | [8] -0.062 | [9] 0.034 | entinostat -0.191 | vorinostat -0.003 | citarinostat -0.213 | silmitasertib 0.079 | [10] 0.013 | [11] -0.236

DNAH11 (UniProt Q96DT5)
UniProt Q96DT5, sequence (Q96DT5 whole entry, looked up): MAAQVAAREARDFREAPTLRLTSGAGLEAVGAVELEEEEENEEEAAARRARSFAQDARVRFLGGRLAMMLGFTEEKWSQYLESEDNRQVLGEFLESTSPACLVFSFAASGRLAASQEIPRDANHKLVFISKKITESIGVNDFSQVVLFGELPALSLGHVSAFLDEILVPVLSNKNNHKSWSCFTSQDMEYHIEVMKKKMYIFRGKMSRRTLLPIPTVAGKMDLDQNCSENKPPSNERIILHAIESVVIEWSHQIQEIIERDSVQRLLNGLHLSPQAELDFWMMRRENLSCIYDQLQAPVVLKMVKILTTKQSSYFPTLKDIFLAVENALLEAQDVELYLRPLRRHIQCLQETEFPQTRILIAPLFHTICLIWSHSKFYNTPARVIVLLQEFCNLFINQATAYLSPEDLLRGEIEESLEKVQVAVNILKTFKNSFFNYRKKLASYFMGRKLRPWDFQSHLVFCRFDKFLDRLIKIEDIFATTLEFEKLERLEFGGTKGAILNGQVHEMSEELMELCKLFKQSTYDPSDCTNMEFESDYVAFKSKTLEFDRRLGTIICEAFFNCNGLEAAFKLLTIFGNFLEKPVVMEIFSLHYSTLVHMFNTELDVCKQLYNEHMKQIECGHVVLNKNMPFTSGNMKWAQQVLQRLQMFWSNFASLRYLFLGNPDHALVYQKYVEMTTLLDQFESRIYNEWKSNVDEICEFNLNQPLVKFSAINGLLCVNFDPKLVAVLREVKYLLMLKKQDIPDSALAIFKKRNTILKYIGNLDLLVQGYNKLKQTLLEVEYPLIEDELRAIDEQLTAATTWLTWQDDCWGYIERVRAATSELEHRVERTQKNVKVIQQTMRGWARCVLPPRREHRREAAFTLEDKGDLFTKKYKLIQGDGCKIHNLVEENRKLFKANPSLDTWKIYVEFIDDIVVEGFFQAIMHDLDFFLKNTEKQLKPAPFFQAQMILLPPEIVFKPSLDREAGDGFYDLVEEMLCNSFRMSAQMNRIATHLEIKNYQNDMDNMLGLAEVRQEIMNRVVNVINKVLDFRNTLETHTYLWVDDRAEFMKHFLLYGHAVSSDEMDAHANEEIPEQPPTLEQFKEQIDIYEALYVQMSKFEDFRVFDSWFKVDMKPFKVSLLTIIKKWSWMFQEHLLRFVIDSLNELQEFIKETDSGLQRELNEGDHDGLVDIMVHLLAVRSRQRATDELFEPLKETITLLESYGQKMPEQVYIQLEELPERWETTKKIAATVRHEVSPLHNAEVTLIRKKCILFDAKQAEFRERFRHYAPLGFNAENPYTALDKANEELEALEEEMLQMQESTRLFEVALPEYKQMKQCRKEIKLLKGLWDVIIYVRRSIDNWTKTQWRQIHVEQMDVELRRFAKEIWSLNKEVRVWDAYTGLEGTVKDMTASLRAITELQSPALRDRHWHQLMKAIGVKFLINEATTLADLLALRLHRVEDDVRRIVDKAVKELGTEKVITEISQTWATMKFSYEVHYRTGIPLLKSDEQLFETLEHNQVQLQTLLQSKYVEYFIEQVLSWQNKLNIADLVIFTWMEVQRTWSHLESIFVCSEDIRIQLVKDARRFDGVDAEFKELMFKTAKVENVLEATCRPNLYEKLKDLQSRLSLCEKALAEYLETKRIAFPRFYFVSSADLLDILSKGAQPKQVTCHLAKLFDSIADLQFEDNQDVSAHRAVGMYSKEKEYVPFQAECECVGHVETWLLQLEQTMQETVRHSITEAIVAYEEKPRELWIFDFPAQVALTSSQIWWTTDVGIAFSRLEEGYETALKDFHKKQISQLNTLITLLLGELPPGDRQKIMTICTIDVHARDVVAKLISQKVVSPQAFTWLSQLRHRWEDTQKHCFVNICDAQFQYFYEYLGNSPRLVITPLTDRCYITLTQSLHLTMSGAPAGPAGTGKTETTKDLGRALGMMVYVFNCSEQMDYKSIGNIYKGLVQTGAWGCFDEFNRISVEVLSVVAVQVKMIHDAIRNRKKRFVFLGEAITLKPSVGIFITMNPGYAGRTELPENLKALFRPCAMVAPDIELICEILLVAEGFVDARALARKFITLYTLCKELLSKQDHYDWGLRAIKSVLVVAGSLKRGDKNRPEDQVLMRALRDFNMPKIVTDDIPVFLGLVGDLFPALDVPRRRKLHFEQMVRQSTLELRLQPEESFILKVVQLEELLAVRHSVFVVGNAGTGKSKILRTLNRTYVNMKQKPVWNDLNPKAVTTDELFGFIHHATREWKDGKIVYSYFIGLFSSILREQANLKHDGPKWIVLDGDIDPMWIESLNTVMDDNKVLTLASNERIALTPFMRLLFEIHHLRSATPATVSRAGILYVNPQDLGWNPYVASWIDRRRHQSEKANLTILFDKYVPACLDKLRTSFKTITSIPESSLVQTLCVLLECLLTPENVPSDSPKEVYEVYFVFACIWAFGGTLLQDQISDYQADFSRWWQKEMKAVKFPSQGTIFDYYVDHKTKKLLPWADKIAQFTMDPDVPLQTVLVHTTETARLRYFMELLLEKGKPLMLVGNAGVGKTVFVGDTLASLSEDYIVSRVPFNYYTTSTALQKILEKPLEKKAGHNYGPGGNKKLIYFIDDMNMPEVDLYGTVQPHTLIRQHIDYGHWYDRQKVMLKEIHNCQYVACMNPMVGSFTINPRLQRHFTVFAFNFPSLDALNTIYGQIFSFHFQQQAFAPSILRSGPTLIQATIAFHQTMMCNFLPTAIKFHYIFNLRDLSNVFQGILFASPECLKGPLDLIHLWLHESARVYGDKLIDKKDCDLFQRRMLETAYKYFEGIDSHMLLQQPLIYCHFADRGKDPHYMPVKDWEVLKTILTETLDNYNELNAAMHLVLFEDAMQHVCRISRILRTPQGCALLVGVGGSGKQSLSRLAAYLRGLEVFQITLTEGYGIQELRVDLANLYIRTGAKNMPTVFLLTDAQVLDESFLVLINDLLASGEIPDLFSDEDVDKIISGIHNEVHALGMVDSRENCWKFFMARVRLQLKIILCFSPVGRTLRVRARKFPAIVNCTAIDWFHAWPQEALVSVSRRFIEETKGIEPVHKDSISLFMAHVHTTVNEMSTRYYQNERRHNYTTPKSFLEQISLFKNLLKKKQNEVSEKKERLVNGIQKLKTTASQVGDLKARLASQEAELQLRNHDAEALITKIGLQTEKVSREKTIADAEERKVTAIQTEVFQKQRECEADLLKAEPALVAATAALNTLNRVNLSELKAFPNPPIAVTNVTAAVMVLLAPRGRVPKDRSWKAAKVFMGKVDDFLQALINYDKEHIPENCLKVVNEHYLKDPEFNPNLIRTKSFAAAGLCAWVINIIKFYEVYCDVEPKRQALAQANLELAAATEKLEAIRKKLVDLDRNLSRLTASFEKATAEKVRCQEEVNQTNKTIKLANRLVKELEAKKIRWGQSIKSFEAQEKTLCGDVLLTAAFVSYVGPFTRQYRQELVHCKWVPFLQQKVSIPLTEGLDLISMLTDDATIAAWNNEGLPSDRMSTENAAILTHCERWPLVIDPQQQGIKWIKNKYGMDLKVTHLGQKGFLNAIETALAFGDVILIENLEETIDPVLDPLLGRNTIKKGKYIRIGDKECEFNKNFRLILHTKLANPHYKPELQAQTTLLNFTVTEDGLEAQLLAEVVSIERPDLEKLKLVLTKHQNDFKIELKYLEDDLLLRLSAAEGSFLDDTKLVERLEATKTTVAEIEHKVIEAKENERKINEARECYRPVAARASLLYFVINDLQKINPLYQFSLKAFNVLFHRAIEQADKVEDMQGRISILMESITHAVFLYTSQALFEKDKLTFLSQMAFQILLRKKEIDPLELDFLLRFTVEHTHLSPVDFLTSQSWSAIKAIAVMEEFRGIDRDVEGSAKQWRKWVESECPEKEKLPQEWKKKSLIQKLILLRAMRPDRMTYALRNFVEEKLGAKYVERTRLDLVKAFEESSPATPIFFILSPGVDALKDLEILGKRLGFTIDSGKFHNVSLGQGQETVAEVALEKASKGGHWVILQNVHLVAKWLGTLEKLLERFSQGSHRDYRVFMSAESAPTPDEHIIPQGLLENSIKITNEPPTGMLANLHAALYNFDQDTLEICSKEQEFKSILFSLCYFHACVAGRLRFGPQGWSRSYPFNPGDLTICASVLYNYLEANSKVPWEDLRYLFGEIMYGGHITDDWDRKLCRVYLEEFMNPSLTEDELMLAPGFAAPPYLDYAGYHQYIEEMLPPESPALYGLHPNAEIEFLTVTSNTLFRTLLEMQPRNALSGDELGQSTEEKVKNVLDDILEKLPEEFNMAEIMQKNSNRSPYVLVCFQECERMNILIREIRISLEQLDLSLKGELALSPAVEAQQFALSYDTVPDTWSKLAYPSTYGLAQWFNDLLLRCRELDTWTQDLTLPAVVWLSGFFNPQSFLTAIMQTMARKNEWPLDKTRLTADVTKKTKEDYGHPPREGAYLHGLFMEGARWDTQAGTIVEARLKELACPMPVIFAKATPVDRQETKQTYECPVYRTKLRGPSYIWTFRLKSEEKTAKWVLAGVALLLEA
inactive: bafetinib 0.097 | [1] -0.396 | nilotinib 0.101 | [2] 0.015 | dasatinib -0.036 | [3] 0.072 | [4] -0.441 | [5] 0.126 | tipifarnib 0.344 | mubritinib -0.276 | [6] -0.099 | [7] -0.064 | [8] 0.346 | [9] 0.044 | entinostat -0.032 | vorinostat -0.24 | citarinostat -0.213 | silmitasertib 0.197 | [10] -0.098 | [11] -0.09

EEA1 (UniProt Q15075)
inactive: bafetinib -0.043 | [1] -0.021 | nilotinib 0.013 | [2] 0 | dasatinib 0.061 | [3] 0.004 | [4] -0.015 | [5] 0.028 | tipifarnib 0.007 | mubritinib 0.041 | [6] 0.013 | [7] -0.014 | [8] 0.006 | [9] -0.014 | entinostat -0.023 | vorinostat 0.004 | citarinostat -0.001 | silmitasertib 0.015 | [10] 0.006 | [11] -0.043

DCAF6 isoform 3 (UniProt Q58WW2)
inactive: bafetinib -0.071 | [1] 0.009 | nilotinib 0.009 | [2] 0.02 | dasatinib 0.008 | [3] -0.013 | [4] -0.016 | [5] 0.031 | tipifarnib 0.027 | mubritinib 0.017 | [6] 0 | [7] 0.019 | [8] 0.026 | [9] 0.007 | entinostat -0.005 | vorinostat 0.003 | citarinostat 0.021 | silmitasertib 0.045 | [10] -0.009 | [11] -0.008
